# Experimental data reported in PubChem BioAssay AID1159580 (chemical genetic matrix, 2015).
# Among all 5,500 compounds or so, about 2,000 (36%) were called active. Roughly 18% stayed inconclusive and do not appear here. Some of the results follow. Unmarked numbers belong to inactive results. Cut-off read from the data, not from the text of the source: active = normalized growth mostly below about 0.91 (no sharp cut-off); inconclusive = no clear call, values can overlap the other calls; inactive = mostly above about 0.92.
# Assay: chemical genetic growth profiling, strain panel (AID 1159580);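 note: tested at 20 µM; growth read once vehicle control cultures reached saturation at 30 °C; 1 = growth at the plate median or of vehicle wells; lower values mean less growth of the strain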
# Conditions: growth OD
# [1] = S. cerevisiae deletion strains, locus YAL013W, strain DEP1, hits give low values
# [2] = S. cerevisiae deletion strains, locus YBR229C, strain ROT2, hits give low values
# [3] = S. cerevisiae deletion strains, locus YDL101C, strain DUN1, hits give low values
# [4] = S. cerevisiae deletion strains, locus YDR150W, strain NUM1, hits give low values
# [5] = S. cerevisiae deletion strains, locus YEL061C, strain CIN8, hits give low values
# [6] = S. cerevisiae deletion strains, locus YGR078C, strain PAC10, hits give low values
# [7] = S. cerevisiae deletion strains, locus YHR030C, strain SLT2, hits give low values
# [8] = S. cerevisiae deletion strains, locus YJR043C, strain POL32, hits give low values
# [9] = S. cerevisiae deletion strains, locus YJR075W, strain HOC1, hits give low values
# [10] = S. cerevisiae deletion strains, locus YLR039C, strain RIC1, hits give low values
# [11] = S. cerevisiae deletion strains, locus YLR262C, strain YPT6, hits give low values
# [12] = S. cerevisiae deletion strains, locus YMR263W, strain SAP30, hits give low values
# [13] = S. cerevisiae deletion strains, locus YMR307W, strain GAS1, hits give low values
# [14] = S. cerevisiae deletion strains, locus YNL128W, strain TEP1, hits give low values
# [15] = S. cerevisiae deletion strains, locus YNL153C, strain GIM3, hits give low values
# [16] = S. cerevisiae deletion strains, locus YNL322C, strain KRE1, hits give low values
# [17] = S. cerevisiae deletion strains, locus YOL006C, strain TOP1, hits give low values
# [18] = S. cerevisiae deletion strains, locus YPL055C, strain LGE1, hits give low values
# [19] = S. cerevisiae deletion strains, locus YPL241C, strain CIN2, hits give low values
# [20] = S. cerevisiae deletion strains, locus YAL040C, strain CLN3, hits give low values
# [21] = S. cerevisiae deletion strains, locus YCL061C, strain MRC1 (second series), hits give low values
# [22] = S. cerevisiae deletion strains, locus YER002W, strain NOP16, hits give low values
# [23] = S. cerevisiae deletion strains, locus YNL175C, strain NOP13, hits give low values
# [24] = S. cerevisiae deletion strains, locus YNL197C, strain WHI3, hits give low values
# [25] = S. cerevisiae deletion strains, locus YNL224C, strain SQS1, hits give low values
# [26] = S. cerevisiae deletion strains, locus YOR083W, strain WHI5 (second series), hits give low values
compound,measurement,setting,value
CCCCCCC(C)OC(=O)COc1cc(Cl)c(Cl)cc1Cl (stereo not drawn),normalized growth,[1],0.994
same,normalized growth,"S. cerevisiae deletion strains, locus YBR021W, strain FUR4, hits give low values",0.985
same,normalized growth,[2],1
same,normalized growth,"S. cerevisiae deletion strains, locus YCL029C, strain bik1, hits give low values",0.992
same,normalized growth,"S. cerevisiae deletion strains, locus YDL035C, strain GPR1, hits give low values",1
same,normalized growth,"S. cerevisiae deletion strains, locus YDL074C, strain BRE1, hits give low values",1
same,normalized growth,[3],1
same,normalized growth,"S. cerevisiae deletion strains, locus YDL134C, strain PPH21, hits give low values",1.01
same,normalized growth,"S. cerevisiae deletion strains, locus YDL185W, strain tfp1, hits give low values",0.995
same,normalized growth,"S. cerevisiae deletion strains, locus YDL192W, strain arf1, hits give low values",0.995
same,normalized growth,"S. cerevisiae deletion strains, locus YDR101C, strain arx1, hits give low values",0.993
same,normalized growth,[4],1
same,normalized growth,"S. cerevisiae deletion strains, locus YDR162C, strain NBP2, hits give low values",0.964
same,normalized growth,"S. cerevisiae deletion strains, locus YDR318W, strain mcm21, hits give low values",0.989
same,normalized growth,"S. cerevisiae deletion strains, locus YDR388W, hits give low values",0.992
same,normalized growth,"S. cerevisiae deletion strains, locus YDR502C, strain sam2, hits give low values",0.997
same,normalized growth,[5],1
same,normalized growth,"S. cerevisiae deletion strains, locus YER110C, hits give low values",0.993
same,normalized growth,"S. cerevisiae deletion strains, locus YER155C, strain BEM2, hits give low values",0.984
same,normalized growth,"S. cerevisiae deletion strains, locus YER167W, strain BCK2, hits give low values",0.995
same,normalized growth,"S. cerevisiae deletion strains, locus YGL078C, strain dbp3, hits give low values",0.985
same,normalized growth,"S. cerevisiae deletion strains, locus YGL086W, strain mad1, hits give low values",0.988
same,normalized growth,"S. cerevisiae deletion strains, locus YGL248W, strain PDE1, hits give low values",0.993
same,normalized growth,[6],0.995
same,normalized growth,"S. cerevisiae deletion strains, locus YGR135W, strain pre9, hits give low values",0.994
same,normalized growth,"S. cerevisiae deletion strains, locus YGR229C, strain SMI1, hits give low values",0.952
same,normalized growth,"S. cerevisiae deletion strains, locus YGR252W, strain gcn5, hits give low values",0.99
same,normalized growth,[7],0.978
same,normalized growth,"S. cerevisiae deletion strains, locus YHR079C, strain IRE1 (second series), hits give low values",0.986
same,normalized growth,"S. cerevisiae deletion strains, locus YHR094C, strain hxt1, hits give low values",0.983
same,normalized growth,"S. cerevisiae deletion strains, locus YHR129C, strain ARP1, hits give low values",1
same,normalized growth,"S. cerevisiae deletion strains, locus YHR200W, strain rpn10, hits give low values",0.987
same,normalized growth,"S. cerevisiae deletion strains, locus YIL066C, strain RNR3, hits give low values",0.975
same,normalized growth,"S. cerevisiae deletion strains, locus YIL073C, strain SPO22, hits give low values",0.948
same,normalized growth,"S. cerevisiae deletion strains, locus YIL125W, strain kgd1, hits give low values",0.988
same,normalized growth,"S. cerevisiae deletion strains, locus YIR030C, strain dcg1, hits give low values",0.983
same,normalized growth,"S. cerevisiae deletion strains, locus YJL095W, strain BCK1, hits give low values",0.997
same,normalized growth,"S. cerevisiae deletion strains, locus YJL134W, strain LCB3, hits give low values",1.01
same,normalized growth,"S. cerevisiae deletion strains, locus YJL168C, strain set2, hits give low values",0.988
same,normalized growth,"S. cerevisiae deletion strains, locus YJL187C, strain SWE1 (second series), hits give low values",0.997
same,normalized growth,[8],0.988
same,normalized growth,[9],1.01
same,normalized growth,"S. cerevisiae deletion strains, locus YKL009W, strain mrt4, hits give low values",1
same,normalized growth,"S. cerevisiae deletion strains, locus YKL068W, hits give low values",0.989
same,normalized growth,"S. cerevisiae deletion strains, locus YKL085W, strain MDH1 (second series), hits give low values",0.986
same,normalized growth,"S. cerevisiae deletion strains, locus YKL085W, strain MDH1, hits give low values",0.986
same,normalized growth,"S. cerevisiae deletion strains, locus YKL190W, strain CNB1, hits give low values",1
same,normalized growth,"S. cerevisiae deletion strains, locus YKR001C, strain vps1, hits give low values",0.996
same,normalized growth,[10],0.95
same,normalized growth,"S. cerevisiae deletion strains, locus YLR058C, strain SHM2, hits give low values",0.999
same,normalized growth,"S. cerevisiae deletion strains, locus YLR102C, strain apc9, hits give low values",0.998
same,normalized growth,[11],0.946
same,normalized growth,"S. cerevisiae deletion strains, locus YLR268W, strain sec22, hits give low values",0.99
same,normalized growth,"S. cerevisiae deletion strains, locus YLR330W, strain CHS5, hits give low values",1
same,normalized growth,"S. cerevisiae deletion strains, locus YLR342W, strain FKS1 (second series), hits give low values",1.05
same,normalized growth,"S. cerevisiae deletion strains, locus YLR371W, strain rom2, hits give low values",0.993
same,normalized growth,"S. cerevisiae deletion strains, locus YLR418C, strain cdc73, hits give low values",0.947
same,normalized growth,"S. cerevisiae deletion strains, locus YML016C, strain PPZ1, hits give low values",1.01
same,normalized growth,"S. cerevisiae deletion strains, locus YML032C, strain rad52, hits give low values",0.994
same,normalized growth,"S. cerevisiae deletion strains, locus YML124C, strain tub3, hits give low values",0.985
same,normalized growth,"S. cerevisiae deletion strains, locus YMR078C, strain ctf18, hits give low values",0.989
same,normalized growth,"S. cerevisiae deletion strains, locus YMR223W, strain ubp8, hits give low values",0.99
same,normalized growth,[12],1.01
same,normalized growth,[13],0.86
same,normalized growth,"S. cerevisiae deletion strains, locus YNL067W, strain RPL9B, hits give low values",0.994
same,normalized growth,[14],0.995
same,normalized growth,[15],0.996
same,normalized growth,"S. cerevisiae deletion strains, locus YNL233W, strain BNI4, hits give low values",0.996
same,normalized growth,"S. cerevisiae deletion strains, locus YNL250W, strain rad50, hits give low values",0.982
same,normalized growth,"S. cerevisiae deletion strains, locus YNL271C, strain bni1, hits give low values",0.997
same,normalized growth,"S. cerevisiae deletion strains, locus YNL298W, strain CLA4, hits give low values",0.991
same,normalized growth,"S. cerevisiae deletion strains, locus YNL307C, strain MCK1, hits give low values",0.973
same,normalized growth,[16],1
same,normalized growth,"S. cerevisiae deletion strains, locus YNR052C, strain pop2, hits give low values",0.993
same,normalized growth,[17],0.963
same,normalized growth,"S. cerevisiae deletion strains, locus YOL012C, strain htz1",1.39
same,normalized growth,"S. cerevisiae deletion strains, locus YOL147C, strain pex11, hits give low values",0.984
same,normalized growth,"S. cerevisiae deletion strains, locus YOR061W, strain CKA2, hits give low values",1
same,normalized growth,"S. cerevisiae deletion strains, locus YOR069W, strain VPS5, hits give low values",1
same,normalized growth,"S. cerevisiae deletion strains, locus YOR136W, strain idh2, hits give low values",0.986
same,normalized growth,"S. cerevisiae deletion strains, locus YOR144C, strain elg1, hits give low values",0.986
same,normalized growth,"S. cerevisiae deletion strains, locus YOR184W, strain ser1, hits give low values",0.992
same,normalized growth,"S. cerevisiae deletion strains, locus YOR316C, strain cot1, hits give low values",0.994
same,normalized growth,[18],0.999
same,normalized growth,[19],0.999
same,normalized growth,"S. cerevisiae deletion strains, locus YPR119W, strain clb2, hits give low values",0.982
same,normalized growth,"S. cerevisiae deletion strains, locus YPR141C, strain kar3, hits give low values",0.997
same,normalized growth,"S. cerevisiae deletion strains, locus YPR163C, strain tif3, hits give low values",0.985
same,normalized growth,"S. cerevisiae deletion strains, locus YPR167C, strain met16, hits give low values",0.992
same,normalized growth,"S. cerevisiae deletion strains, strain wtn01, hits give low values",0.983
same,normalized growth,"S. cerevisiae strains, strain wild type, hits give low values",0.999
OC1(c2ccc(F)cc2)Cc2ccccc2C2=NCCN21 (stereo not drawn),normalized growth,[1],0.99
same,normalized growth,[2],0.987
same,normalized growth,[3],0.997
same,normalized growth,[4],0.932
same,normalized growth,[5],0.993
same,normalized growth,[6],0.98
same,normalized growth,[7],0.903
same,normalized growth,"S. cerevisiae deletion strains, locus YHR087W, strain rtc3, hits give low values",0.987
same,normalized growth,"S. cerevisiae deletion strains, locus YJL187C, strain SWE1, hits give low values",1.01
same,normalized growth,[8],1
same,normalized growth,[9],0.961
same,normalized growth,[10],0.975
same,normalized growth,"S. cerevisiae deletion strains, locus YLR058C, strain SHM2 (second series), hits give low values",0.983
same,normalized growth,"S. cerevisiae deletion strains, locus YLR085C, strain ARP6, hits give low values",0.954
same,normalized growth,[11],0.968
same,normalized growth,"S. cerevisiae deletion strains, locus YML094W, strain GIM5, hits give low values",0.982
same,normalized growth,"S. cerevisiae deletion strains, locus YMR219W, strain ESC1, hits give low values",0.998
same,normalized growth,[12],0.894
same,normalized growth,[13],0.925
same,normalized growth,[15],0.985
same,normalized growth,"S. cerevisiae deletion strains, locus YNL298W, strain CLA4 (second series), hits give low values",0.986
same,normalized growth,[16],0.992
same,normalized growth,"S. cerevisiae deletion strains, locus YNR030W, strain Alg12, hits give low values",0.98
same,normalized growth,[17],0.93
same,normalized growth,[18],0.866
same,normalized growth,[19],0.986
same,normalized growth,"S. cerevisiae deletion strains, locus YPR135W, strain CTF4, hits give low values",0.915
Clc1cccc(N2CCNCC2)c1,normalized growth,[20],0.974
same,normalized growth,[21],0.983
same,normalized growth,[22],0.981
same,normalized growth,[6],0.996
same,normalized growth,[13],0.991
same,normalized growth,[14],0.981
same,normalized growth,[15],0.985
same,normalized growth,[23],0.97
same,normalized growth,[24],0.979
same,normalized growth,[25],0.984
same,normalized growth,[16],0.996
same,normalized growth,[26],0.962
same,normalized growth,[19],0.982
OC(CN1CCN(c2cccc(Cl)c2)CC1)C(c1ccccc1)c1ccccc1 (stereo not drawn),normalized growth,[20],0.979
same,normalized growth,[21],0.986
same,normalized growth,[4],0.985
same,normalized growth,[22],1.19 [resistant] (active)
same,normalized growth,[6],1.01
same,normalized growth,[12],0.997
same,normalized growth,[15],0.992
same,normalized growth,[23],1.09
same,normalized growth,[24],0.992
same,normalized growth,[25],1.01
same,normalized growth,[16],0.97
same,normalized growth,[26],1.17 [resistant] (active)
